Source: PubChem BioAssay AID977607 (Broad Institute, 2014)
The campaign covered roughly 1,500 compounds. About 460 (31%) were called active. Another 1% or so got no clear call; they are omitted.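 The calls were made as follows: active = curve reaches 40% activation over neutral controls at an AC40 no higher than the top valid tested concentration; inconclusive = no clear call, values can overlap the other calls; inactive = signal moving opposite to the expected increase, and the rest.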 These entries were drawn from the full list. Potency and affinity values are given separately.

Assay: activators of glucose-dependent insulin secretion, dose response, cell-based, INS-1E, Gaussia luciferase, luminescence, cherry-pick, set 2 (AID 977607);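 also: 0% = median of the plate neutral control wells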
Conditions: INS-1E GLuc insulin secretion reporter, 2-3 h, active compounds read high; at 35 µM, 100% = signal doubled over neutral wells unless noted

Max activation, inactive:
CN1CCC(N(C)S(=O)(=O)c2ccc(NC(=O)COc3cccc(Cl)c3)cc2)CC1 -15.6%, CCOC(=O)Nc1ccc2c(c1)Sc1ccccc1N2C(=O)CCN1CCOCC1 -19.4% [at 0.0016 µM, 100% = signal doubled over neutral wells], CC(C)OCC(O)CN1CCC(Cc2ccccc2)CC1 (centres undefined) -7.86% [at 0.005 µM, 100% = signal doubled over neutral wells], O=C(N1CCOCC1)N1CCN(c2ccccn2)CC1 26.8% [at 1.2 µM, 100% = signal doubled over neutral wells], COc1ccc(CNC(=O)c2cnn3c(C(F)F)cc(C)nc23)cc1 24.2%, CC(=O)N1CCN(c2nnc(-c3ccccc3)c3ccccc23)CC1 -13.9% [at 0.005 µM, 100% = signal doubled over neutral wells], CCOC(=O)c1c(C)[nH]c(C(=O)COC(=O)c2cnccn2)c1C 27%, CCCCn1c(-c2ccncc2)nc2c1c(=O)[nH]c(=O)n2CC(C)C -13.3% [at 3.8 µM, 100% = signal doubled over neutral wells], COc1cc(OC)c(OC)cc1/C=N/n1c(C)nc2ccccc2c1=O -20.7% [at 0.42 µM, 100% = signal doubled over neutral wells], CCCc1cc(NCC2CCCO2)n2c(nc3ccccc32)c1C#N (centres undefined) -13% [at 0.015 µM, 100% = signal doubled over neutral wells], O=C(Cc1ccsc1)NNC(=O)c1ccccc1Cl -13.6%, O=C(NCc1ccco1)c1ccc2c(=O)n(CCC3=CCCCC3)c(=O)[nH]c2c1 -21.9%, Cc1cc2nc(-c3ccc(Cl)cc3)c(Cc3ccsc3)n2c(C)c1Br -39.9% [at 11 µM, 100% = signal doubled over neutral wells], COc1ccc(C(=O)NCC(=O)OCC(=O)Nc2sccc2C#N)cc1OC 24.5%, COc1ccc(C(=O)NCC(=O)OCC(=O)NC2CCCCCC2)cc1OC 19.5%, COc1ccc2[nH]c3c(NCCCN4CCCC4=O)ncnc3c2c1 11.2% [at 1.2 µM, 100% = signal doubled over neutral wells], Cc1ccc(S(=O)(=O)/N=C(/Nc2cccc(O)c2)c2ccccc2)cc1 48.6%, COc1cc(C(=O)Nc2cc(C(F)(F)F)ccc2N2CCOCC2)ccc1OCC(=O)N1CCOCC1 -13.6% [at 3.8 µM, 100% = signal doubled over neutral wells], Cc1ccc(C)c(S(=O)(=O)Nc2ccc(C(=O)N3CCC3)cc2)c1 27.7%, Cc1c(-c2cccc(Cl)c2)nc2ccccc2c1C(=O)NC1CC1 35.1% [at 1.2 µM, 100% = signal doubled over neutral wells], Cc1cc(C)cc(Cn2c3ccc(NC(=S)NCc4ccccc4F)cc3c(=O)n2C)c1 -51.1%, COC(=O)c1cccc(-n2c(=O)n(Cc3ccccc3)c(=O)c3[nH]cnc32)c1C 38.9% [at 11 µM, 100% = signal doubled over neutral wells], O=c1c2[nH]cnc2n(-c2ccc(F)cc2)c(=O)n1Cc1ccccc1 25.9% [at 0.42 µM, 100% = signal doubled over neutral wells], CN(Cc1ccccc1)c1ncnc2[nH]ncc12 19.1% [at 3.8 µM, 100% = signal doubled over neutral wells], Nn1c(C2CCCCC2)nc2ccccc2c1=O -24.8% [at 0.42 µM, 100% = signal doubled over neutral wells], CC(O)c1nc2ccccc2n1C1CCCCC1 (centres undefined) -13.8% [at 3.8 µM, 100% = signal doubled over neutral wells], O=C(O)COc1ccc2c3c(c(=O)oc2c1)CCC3 -18%, CCOC(=O)Cc1cc(=O)n2[nH]c(-c3ccc(C)cc3)cc2n1 26.5% [at 0.015 µM, 100% = signal doubled over neutral wells], O=C(CCS(=O)(=O)c1ccc(Cl)cc1)Nc1ccc(N2CCOCC2)cc1 26.5% [at 0.0016 µM, 100% = signal doubled over neutral wells], CCOc1ccc(CCNC(=O)CCC(=O)c2cccs2)cc1OCC -10.4% [at 0.0016 µM, 100% = signal doubled over neutral wells], CC(=O)Cc1nsc(NC(=O)c2ccc(-c3cccc(Cl)c3)o2)n1 -41.3%, CCOc1cccc2cc(C(=O)Nc3cc(C)on3)c(=O)oc12 -15.3% [at 0.42 µM, 100% = signal doubled over neutral wells], O=C(NCCc1ccccc1)c1cc(-c2ccc3c(c2)OCO3)on1 -16.8% [at 0.015 µM, 100% = signal doubled over neutral wells], C=CCNC(=O)c1cc(-c2ccc3c(c2)OCO3)on1 -23.5%, CCc1cc2c(COC(=O)c3cccc(S(C)(=O)=O)c3)cc(=O)oc2cc1O -21.8%, COCCNc1nc(NCCCN2CCCC2=O)c2sccc2n1 -21.2% [at 0.005 µM, 100% = signal doubled over neutral wells], CN(C)c1ncnc2sc(-c3ccccc3)cc12 75.3%, CCOC(=O)c1cnc2c(cnn2C)c1Oc1ccc(OC)cc1 -8.37% [at 0.135 µM, 100% = signal doubled over neutral wells], C=C(C)n1c(=O)n(Cc2ccccc2C)c2ccccc21 -20.9% [at 0.0016 µM, 100% = signal doubled over neutral wells], COc1ccc(CC(=O)OCC(=O)N2CCc3ccccc32)cc1OC -17.9% [at 0.135 µM, 100% = signal doubled over neutral wells], COc1ccc(CN(C)C(=O)CCN=C2NS(=O)(=O)c3ccccc32)c(OC)c1 -22.4% [at 0.015 µM, 100% = signal doubled over neutral wells], O=C1Nc2ccccc2N(C(=O)c2ccc3ccccc3c2)C1c1nc2ccccc2[nH]1 (centres undefined) -24.4% [at 11 µM, 100% = signal doubled over neutral wells], CC1=C(C(=O)N2CCOCC2)CC(CC(=O)NCCCN(C)C)C(=O)N1CCCN1CCCC1=O (centres undefined) -20.9%, Cc1cc(Br)ccc1NC(=O)CN(C)C(=O)C1CSC2(C)CCC(=O)N12 (centres undefined) -12.1% [at 0.015 µM, 100% = signal doubled over neutral wells], COc1ccc(S(=O)(=O)N2CCc3ccccc32)cc1C(=O)Nc1cccnc1 -10.3% [at 3.8 µM, 100% = signal doubled over neutral wells], O=S(=O)(c1ccc(Cl)nc1)N1CCc2ccccc21 -28.1%, COc1cc(C(=O)O)ccc1OCc1ccccc1 -15.4% [at 0.42 µM, 100% = signal doubled over neutral wells], CCc1ccc(N(C2C=CS(=O)(=O)C2)S(=O)(=O)c2ccccc2)cc1 (centres undefined) -8.85% [at 0.015 µM, 100% = signal doubled over neutral wells], CCCc1nnc2c(N(C)S(=O)(=O)c3ccc(C)cc3)nc3ccccc3n12 -17% [at 0.005 µM, 100% = signal doubled over neutral wells], COc1ccc(Nc2c3c(nc4ccccc24)CCC3)cc1 -16.4% [at 0.046 µM, 100% = signal doubled over neutral wells], c1csc(CNc2nc(Oc3ccncc3)c3sccc3n2)c1 -17.1% [at 0.0016 µM, 100% = signal doubled over neutral wells], CN1CCCCC(NC(=O)c2ccccc2)C1=O (centres undefined) -13.5% [at 0.42 µM, 100% = signal doubled over neutral wells], COc1ccc(S(=O)(=O)Nc2ccc3c(c2)OCO3)cc1OC -21.1%, Cc1cccc(C)c1-n1nnnc1C1(C)CCC(=O)N1Cc1cccs1 (centres undefined) 25.2%, CCOc1cc(CNc2cccc3[nH]c(C)nc23)ccc1OC -11.6% [at 0.0016 µM, 100% = signal doubled over neutral wells], CCN(CC)C(=O)Cn1cc(C(=O)C(=O)N2CCN(Cc3ccccc3)CC2)c2ccccc21 -19.3%, CC(=O)N1CCN(c2nnc(-c3ccc(C)cc3)c3ccccc23)CC1 -19.3% [at 3.8 µM, 100% = signal doubled over neutral wells], Cc1ncc(N=Nc2ccc(F)cc2)c(-c2ccc(Cl)cc2)n1 105%, CC(=O)Nc1nc(NCc2ccccc2Cl)n(-c2ccccc2)n1 -19.9% [at 0.135 µM, 100% = signal doubled over neutral wells]
